Laboratory results as given in PubChem BioAssay AID1159580 (chemical genetic matrix, 2015).
Several values for one entry are separate records, joined by “and”; a condition that tells them apart may be missing. Identical values can stand only once. Out of some 5,500 compounds screened, about 2,000 (36%) were called active. Inconclusive results (about 18%) are left out. Rule as the data show it: active = normalized growth mostly below about 0.91 (no sharp cut-off); inconclusive = no clear call, values can overlap the other calls; inactive = mostly above about 0.92. This is one part of the list.

Assay: chemical genetic growth profiling, strain panel (AID 1159580);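 also: tested at 20 µM; growth read once vehicle control cultures reached saturation at 30 °C; 1 = growth at the plate median or of vehicle wells; lower values mean less growth of the strain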
Settings: growth OD
[1] = S. cerevisiae deletion strains, locus YAL013W, strain DEP1, hits give low values
[2] = S. cerevisiae deletion strains, locus YBR229C, strain ROT2, hits give low values
[3] = S. cerevisiae deletion strains, locus YDL101C, strain DUN1, hits give low values
[4] = S. cerevisiae deletion strains, locus YDR150W, strain NUM1, hits give low values
[5] = S. cerevisiae deletion strains, locus YEL061C, strain CIN8, hits give low values
[6] = S. cerevisiae deletion strains, locus YGR078C, strain PAC10, hits give low values
[7] = S. cerevisiae deletion strains, locus YGR229C, strain SMI1, hits give low values
[8] = S. cerevisiae deletion strains, locus YHR030C, strain SLT2, hits give low values
[9] = S. cerevisiae deletion strains, locus YKL190W, strain CNB1, hits give low values
[10] = S. cerevisiae deletion strains, locus YLR039C, strain RIC1, hits give low values
[11] = S. cerevisiae deletion strains, locus YMR263W, strain SAP30, hits give low values
[12] = S. cerevisiae deletion strains, locus YMR307W, strain GAS1, hits give low values
[13] = S. cerevisiae deletion strains, locus YNL153C, strain GIM3, hits give low values
[14] = S. cerevisiae deletion strains, locus YOL006C, strain TOP1, hits give low values
[15] = S. cerevisiae deletion strains, locus YPL055C, strain LGE1, hits give low values
[16] = S. cerevisiae deletion strains, locus YPL241C, strain CIN2, hits give low values
[17] = S. cerevisiae deletion strains, locus YHR079C, strain IRE1, hits give low values
[18] = S. cerevisiae deletion strains, locus YJL095W, strain BCK1, hits give low values
[19] = S. cerevisiae deletion strains, locus YJR066W, strain TOR1, hits give low values
[20] = S. cerevisiae deletion strains, locus YLR113W, strain HOG1, hits give low values
[21] = S. cerevisiae deletion strains, locus YNL183C, strain NPR1, hits give low values
[22] = S. cerevisiae deletion strains, locus YOR231W, strain MKK1, hits give low values
[23] = S. cerevisiae deletion strains, locus YPL256C, strain CLN2, hits give low values

Measured: normalized growth

COC(=O)c1cc(OC)c(OC)cc1-n1c(C)ccc1C
inactive: [1] 0.999 | [2] 0.994 | [3] 0.975 | S. cerevisiae deletion strains, locus YDL134C, strain PPH21, hits give low values 1.03 | [4] 0.947 | [5] 1.01 | [6] 0.987 | [7] 1 | [8] 0.999 | S. cerevisiae deletion strains, locus YHR087W, strain rtc3, hits give low values 0.983 | S. cerevisiae deletion strains, locus YJR043C, strain POL32, hits give low values 0.985 | S. cerevisiae deletion strains, locus YJR075W, strain HOC1, hits give low values 0.963 | [9] 1.01 | [10] 0.993 | S. cerevisiae deletion strains, locus YLR058C, strain SHM2 (second series), hits give low values 0.995 | S. cerevisiae deletion strains, locus YLR085C, strain ARP6, hits give low values 1.01 | S. cerevisiae deletion strains, locus YLR262C, strain YPT6, hits give low values 0.957 | S. cerevisiae deletion strains, locus YML094W, strain GIM5, hits give low values 1 | S. cerevisiae deletion strains, locus YMR219W, strain ESC1, hits give low values 0.998 | [11] 0.91 | [12] 0.948 | [13] 0.983 | S. cerevisiae deletion strains, locus YNL298W, strain CLA4 (second series), hits give low values 1.02 | S. cerevisiae deletion strains, locus YNL322C, strain KRE1, hits give low values 0.99 | S. cerevisiae deletion strains, locus YNR030W, strain Alg12, hits give low values 1.01 | [14] 1 | [15] 0.877 | [16] 1 | S. cerevisiae deletion strains, locus YPR135W, strain CTF4, hits give low values 0.915 | S. cerevisiae strains, strain wild type, hits give low values 1.01

CC(=O)O[C@@H]1CC2C(C)(C)C(=O)CC[C@]2(C)C2CC[C@]3(C)C(=CC(=O)O[C@H]3c3ccoc3)[C@@]21C (stereo partly specified)
inactive: [1] 0.988 | S. cerevisiae deletion strains, locus YBR021W, strain FUR4, hits give low values 0.989 | [2] 0.939 | S. cerevisiae deletion strains, locus YCL029C, strain bik1, hits give low values 0.985 | S. cerevisiae deletion strains, locus YDL035C, strain GPR1, hits give low values 0.964 | S. cerevisiae deletion strains, locus YDL074C, strain BRE1, hits give low values 0.954 | [3] 1 | S. cerevisiae deletion strains, locus YDL185W, strain tfp1, hits give low values 0.966 | S. cerevisiae deletion strains, locus YDL192W, strain arf1, hits give low values 0.971 | S. cerevisiae deletion strains, locus YDR101C, strain arx1, hits give low values 0.959 | S. cerevisiae deletion strains, locus YDR162C, strain NBP2, hits give low values 0.98 | S. cerevisiae deletion strains, locus YDR318W, strain mcm21, hits give low values 0.992 | S. cerevisiae deletion strains, locus YDR388W, hits give low values 0.995 | S. cerevisiae deletion strains, locus YDR502C, strain sam2, hits give low values 1.01 | [5] 0.972 | S. cerevisiae deletion strains, locus YER110C, hits give low values 0.978 | S. cerevisiae deletion strains, locus YER155C, strain BEM2, hits give low values 0.991 | S. cerevisiae deletion strains, locus YER167W, strain BCK2, hits give low values 0.97 | S. cerevisiae deletion strains, locus YGL078C, strain dbp3, hits give low values 1.01 | S. cerevisiae deletion strains, locus YGL086W, strain mad1, hits give low values 0.998 | S. cerevisiae deletion strains, locus YGL248W, strain PDE1, hits give low values 0.999 | [6] 1.02 | S. cerevisiae deletion strains, locus YGR135W, strain pre9, hits give low values 1.07 | S. cerevisiae deletion strains, locus YGR252W, strain gcn5, hits give low values 1.03 | [8] 1.06 | S. cerevisiae deletion strains, locus YHR079C, strain IRE1 (second series), hits give low values 0.975 | [17] 1.04 | S. cerevisiae deletion strains, locus YHR094C, strain hxt1, hits give low values 0.991 | S. cerevisiae deletion strains, locus YHR129C, strain ARP1, hits give low values 0.989 | S. cerevisiae deletion strains, locus YHR200W, strain rpn10, hits give low values 1 | S. cerevisiae deletion strains, locus YIL066C, strain RNR3, hits give low values 0.948 | S. cerevisiae deletion strains, locus YIL073C, strain SPO22, hits give low values 0.977 | S. cerevisiae deletion strains, locus YIL125W, strain kgd1, hits give low values 0.993 | S. cerevisiae deletion strains, locus YIR030C, strain dcg1, hits give low values 0.987 | [18] 1.05 and 1.06 | S. cerevisiae deletion strains, locus YJL134W, strain LCB3, hits give low values 0.98 | S. cerevisiae deletion strains, locus YJL168C, strain set2, hits give low values 0.988 | S. cerevisiae deletion strains, locus YJL187C, strain SWE1 (second series), hits give low values 1.01 | [19] 0.991 | S. cerevisiae deletion strains, locus YKL009W, strain mrt4, hits give low values 0.976 | S. cerevisiae deletion strains, locus YKL068W, hits give low values 0.991 | S. cerevisiae deletion strains, locus YKL085W, strain MDH1 (second series), hits give low values 0.995 | S. cerevisiae deletion strains, locus YKL085W, strain MDH1, hits give low values 0.995 | [9] 0.983 | S. cerevisiae deletion strains, locus YKR001C, strain vps1, hits give low values 0.974 | [10] 0.961 | S. cerevisiae deletion strains, locus YLR058C, strain SHM2, hits give low values 0.979 | S. cerevisiae deletion strains, locus YLR102C, strain apc9, hits give low values 0.99 | [20] 1.03 | S. cerevisiae deletion strains, locus YLR268W, strain sec22, hits give low values 0.956 | S. cerevisiae deletion strains, locus YLR371W, strain rom2, hits give low values 0.967 | S. cerevisiae deletion strains, locus YLR418C, strain cdc73, hits give low values 1 | S. cerevisiae deletion strains, locus YML016C, strain PPZ1, hits give low values 0.978 | S. cerevisiae deletion strains, locus YML032C, strain rad52, hits give low values 0.982 | S. cerevisiae deletion strains, locus YML124C, strain tub3, hits give low values 0.992 | S. cerevisiae deletion strains, locus YMR078C, strain ctf18, hits give low values 0.989 | S. cerevisiae deletion strains, locus YMR223W, strain ubp8, hits give low values 1 | [12] 0.989 | S. cerevisiae deletion strains, locus YNL067W, strain RPL9B, hits give low values 1.04 | [21] 0.989 | S. cerevisiae deletion strains, locus YNL233W, strain BNI4, hits give low values 1.03 | S. cerevisiae deletion strains, locus YNL250W, strain rad50, hits give low values 0.992 | S. cerevisiae deletion strains, locus YNL271C, strain bni1, hits give low values 0.993 | S. cerevisiae deletion strains, locus YNL298W, strain CLA4, hits give low values 0.989 | S. cerevisiae deletion strains, locus YNL307C, strain MCK1, hits give low values 0.982 | S. cerevisiae deletion strains, locus YNR052C, strain pop2, hits give low values 1.04 | [14] 0.932 | S. cerevisiae deletion strains, locus YOL012C, strain htz1 0.896 | S. cerevisiae deletion strains, locus YOL147C, strain pex11, hits give low values 0.984 | S. cerevisiae deletion strains, locus YOR061W, strain CKA2, hits give low values 0.934 | S. cerevisiae deletion strains, locus YOR069W, strain VPS5, hits give low values 0.996 | S. cerevisiae deletion strains, locus YOR136W, strain idh2, hits give low values 1 | S. cerevisiae deletion strains, locus YOR144C, strain elg1, hits give low values 0.997 | S. cerevisiae deletion strains, locus YOR184W, strain ser1, hits give low values 0.964 | [22] 1.07 | S. cerevisiae deletion strains, locus YOR316C, strain cot1, hits give low values 0.997 | [16] 0.978 | [23] 1.05 | S. cerevisiae deletion strains, locus YPR119W, strain clb2, hits give low values 0.992 | S. cerevisiae deletion strains, locus YPR141C, strain kar3, hits give low values 0.982 | S. cerevisiae deletion strains, locus YPR163C, strain tif3, hits give low values 0.99 | S. cerevisiae deletion strains, locus YPR167C, strain met16, hits give low values 0.992 | S. cerevisiae deletion strains, strain wtn01, hits give low values 0.967

CC[N+](CC)(CC)CC(=O)Nc1c(C)cccc1C
inactive: S. cerevisiae deletion strains, locus YAL040C, strain CLN3, hits give low values 0.958 | S. cerevisiae deletion strains, locus YCL061C, strain MRC1 (second series), hits give low values 0.999 | [4] 1 | S. cerevisiae deletion strains, locus YDR363W, strain ESC2, hits give low values 1.02 | S. cerevisiae deletion strains, locus YER002W, strain NOP16, hits give low values 1.01 | [6] 1.02 | [7] 1 | [11] 1 | S. cerevisiae deletion strains, locus YNL128W, strain TEP1, hits give low values 1.01 | [13] 0.995 | S. cerevisiae deletion strains, locus YNL175C, strain NOP13, hits give low values 1 | S. cerevisiae deletion strains, locus YNL197C, strain WHI3, hits give low values 1.01 | S. cerevisiae deletion strains, locus YNL224C, strain SQS1, hits give low values 0.999 | S. cerevisiae deletion strains, locus YOR083W, strain WHI5 (second series), hits give low values 0.999 | [15] 1.01

CC[N+](CC)(CC(=O)Nc1c(C)cccc1C)Cc1ccccc1
active: [20] 0.814
inactive: [8] 0.962 | [17] 0.878 | [18] 0.916 | [19] 0.897 | [21] 0.851 | [22] 0.899 | [23] 0.868
